Test results from PubChem BioAssay (NCATS).
Records with an inconclusive call do not appear. Active and inactive are the calls of the source. Calls come from the whole dose curve; as a rule, active = well fitted curve in the direction sought with a large enough effect; inconclusive = small, poorly fitted or top-dose-only effect, or another doubt; inactive = no such curve, though single readings can be large; an effect the other way counts as inactive or inconclusive.

Key:
C33A = experiment: Primary qHTS to identify gynecologic anti-cancer compounds using libraries of approved drugs and bioactive compounds (AID 1345084); conditions: Gynecologic cancer cell panel viability, ATPlite luminescence, 48 h; series mostly up to 57.5 µM; note: nearly all actives have a fitted effect of over 55% in size
How it was run: (§1)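 Luminescence from the ATPlite ATP-monitoring reagent indicates viable cell number; lower signal means cytotoxicity. Cells received compound 16 h after seeding and were exposed for 48 h across five concentrations.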

CAOV3 = experiment: as above; conditions: Gynecologic cancer cell panel viability, ATPlite luminescence, 48 h; series mostly up to 57.5 µM
How it was run: as §1

CASKI = experiment: as above; conditions: Gynecologic cancer cell panel viability, ATPlite luminescence, 48 h; series mostly up to 57.5 µM
How it was run: as §1

Es-2 = experiment: as above; conditions: Gynecologic cancer cell panel viability, ATPlite luminescence, 48 h; series mostly up to 57.5 µM
How it was run: as §1

HeLa = experiment: as above; conditions: Gynecologic cancer cell panel viability, ATPlite luminescence, 48 h; series mostly up to 57.5 µM
How it was run: as §1

Hek293T = experiment: as above; conditions: Gynecologic cancer cell panel viability, ATPlite luminescence, 48 h, control line for the selectivity index; series mostly up to 57.5 µM
How it was run: as §1

JEG-3 = experiment: as above; conditions: Gynecologic cancer cell panel viability, ATPlite luminescence, 48 h; series mostly up to 57.5 µM
How it was run: as §1

OV90 = experiment: as above; conditions: Gynecologic cancer cell panel viability, ATPlite luminescence, 48 h; series mostly up to 57.5 µM
How it was run: as §1

PA-1 = experiment: as above; conditions: Gynecologic cancer cell panel viability, ATPlite luminescence, 48 h; series mostly up to 57.5 µM
How it was run: as §1

SKOV3 = experiment: as above; conditions: Gynecologic cancer cell panel viability, ATPlite luminescence, 48 h; series mostly up to 57.5 µM
How it was run: as §1

Tov-21-G = experiment: as above; conditions: Gynecologic cancer cell panel viability, ATPlite luminescence, 48 h; series mostly up to 57.5 µM
How it was run: as §1

Tov112D = experiment: as above; conditions: Gynecologic cancer cell panel viability, ATPlite luminescence, 48 h; series mostly up to 57.5 µM
How it was run: as §1

[1] = Drug repurposing screens with cells derived from glioblastoma tumor samples (AID 1345199); conditions: GBM patient neurospheres viability, ATP luminescence, 48 h; note: nearly all actives have a fitted effect of over 40% in size
How it was run: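 Primary testing used CD133+ neurospheres from four GBM patients, seven concentrations, 48 h exposure and ATP-based viability; confirmation added three slower-growing patient lines.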

[2] = at 45.9 µM (top of the series), tumour line B
[3] = at 45.9 µM (top of the series), tumour line D
% is set by controls: 0 for no effect and ±100 for the full control effect.

COc1cc(C(O)C(CO)Oc2ccc(CCCO[C@@H]3O[C@@H](C)[C@H](O)[C@@H](O)[C@H]3O)cc2OC)ccc1O (stereo partly specified)
inactive: Potency (C33A) | Potency (CAOV3) | Potency (CASKI) | Potency (Es-2) | Potency (HeLa) | Potency (Hek293T) | Potency (JEG-3) | Potency (OV90) | Potency (PA-1) | Potency (SKOV3) | Potency (Tov-21-G) | Potency (Tov112D)

COC(=O)C1=CO[C@@H](O[C@@H]2O[C@H](CO[C@@H]3O[C@H](COC(=O)/C=C/c4ccc(O)cc4)[C@@H](O)[C@H](O)[C@H]3O)[C@@H](O)[C@H](O)[C@H]2O)[C@@H]2C(CO)=CC[C@H]12
inactive: Potency (C33A) | Potency (CAOV3) | Potency (CASKI) | Potency (Es-2) | Potency (HeLa) | Potency (Hek293T) | Potency (JEG-3) | Potency (OV90) | Potency (PA-1) | Potency (SKOV3) | Potency (Tov-21-G) | Potency (Tov112D)

COc1cc(CC(COC2OC(CO)C(O)C(O)C2O)c2cc(/C=C/CO)cc(OC)c2O)ccc1O (stereo unspecified)
inactive: Potency (C33A) | Potency (CAOV3) | Potency (CASKI) | Potency (Es-2) | Potency (HeLa) | Potency (Hek293T) | Potency (JEG-3) | Potency (OV90) | Potency (PA-1) | Potency (Tov-21-G) | Potency (Tov112D)

COc1c(C)c(C(=O)c2ccc(N)c(C(=O)O)c2)n2ccccc12
inactive: Potency (C33A) | Potency (CAOV3) | Potency (CASKI) | Potency (Es-2) | Potency (HeLa) | Potency (Hek293T) | Potency (JEG-3) | Potency (OV90) | Potency (PA-1) | Potency (SKOV3) | Potency (Tov-21-G) | Potency (Tov112D)

CC(=O)c1c(C)cc(O[C@@H]2O[C@H](CO)[C@@H](O)[C@H](O)[C@H]2O)cc1O
inactive: Potency (C33A) | Potency (CAOV3) | Potency (CASKI) | Potency (Es-2) | Potency (HeLa) | Potency (Hek293T) | Potency (JEG-3) | Potency (OV90) | Potency (PA-1) | Potency (SKOV3) | Potency (Tov-21-G) | Potency (Tov112D)

CCC(=O)O[C@]1(C(=O)CCl)[C@@H](C)C[C@H]2[C@@H]3C[C@H](F)C4=CC(=O)C=C[C@]4(C)[C@@]3(F)[C@@H](O)C[C@@]21C
inactive: Potency (C33A) | Potency (CAOV3) | Potency (CASKI) | Potency (Es-2) | Potency (HeLa) | Potency (Hek293T) | Potency (JEG-3) | Potency (OV90) | Potency (PA-1) | Potency (SKOV3) | Potency (Tov-21-G) | Potency (Tov112D) | activity, negative = cell killing [1, 2] -14.4% | activity, negative = cell killing [1, 3] -33.8%

C=CC1(C)CC(O)C2(CCC3C(C)(C(=O)O)CCCC3(C)C2=O)C1 (stereo unspecified)
inactive: Potency (C33A) | Potency (CAOV3) | Potency (CASKI) | Potency (Es-2) | Potency (HeLa) | Potency (Hek293T) | Potency (JEG-3) | Potency (OV90) | Potency (PA-1) | Potency (SKOV3) | Potency (Tov-21-G) | Potency (Tov112D)

CCOC(=O)[C@H](CCc1ccccc1)CC1(C(=O)N[C@H]2CCc3ccccc3N(CC(=O)O)C2=O)CCCC1
inactive: Potency (C33A) | Potency (CAOV3) | Potency (CASKI) | Potency (Es-2) | Potency (HeLa) | Potency (Hek293T) | Potency (JEG-3) | Potency (OV90) | Potency (PA-1) | Potency (SKOV3) | Potency (Tov-21-G) | Potency (Tov112D)

C[C@@H]1C[C@H]2[C@@H]3CCC4=CC(=O)C=C[C@]4(C)[C@@]3(F)[C@@H](O)C[C@]2(C)[C@@]1(O)C(=O)COP(=O)(O)O
inactive: Potency (C33A) | Potency (CAOV3) | Potency (CASKI) | Potency (Es-2) | Potency (HeLa) | Potency (Hek293T) | Potency (JEG-3) | Potency (OV90) | Potency (PA-1) | Potency (SKOV3) | Potency (Tov-21-G) | Potency (Tov112D) | activity, negative = cell killing [1, 2] -3.61% | activity, negative = cell killing [1, 3] 1.29% | activity, negative = cell killing ([1]; at 46 µM (top of the series), tumour line A) -0.902% | activity, negative = cell killing ([1]; at 46.1 µM (top of the series), tumour line C) -0.678%

COc1cccc(-c2ccc([C@@H](Oc3cc(-c4ccc(C[C@H](N)C(=O)O)cc4)nc(N)n3)C(F)(F)F)cc2)c1
inactive: Potency (C33A) | Potency (CAOV3) | Potency (CASKI) | Potency (Es-2) | Potency (HeLa) | Potency (Hek293T) | Potency (JEG-3) | Potency (OV90) | Potency (PA-1) | Potency (SKOV3) | Potency (Tov-21-G) | Potency (Tov112D)

COC1=CC(=O)O[C@@H](CCc2ccccc2)[C@@H]1O
inactive: Potency (C33A) | Potency (CAOV3) | Potency (CASKI) | Potency (Es-2) | Potency (HeLa) | Potency (Hek293T) | Potency (JEG-3) | Potency (OV90) | Potency (PA-1) | Potency (SKOV3) | Potency (Tov-21-G) | Potency (Tov112D)

CC(=O)N[C@H]1[C@H](O[C@H]2CC[C@@]3(C)C(CC[C@]4(C)C3CC=C3C5CC(C)(C)CC[C@]5(C(=O)O)[C@H](O[C@@H]5O[C@H](CO)[C@@H](O)[C@H](O)[C@H]5O)C[C@]34C)C2(C)C)O[C@H](CO[C@@H]2OC[C@H](O)[C@H](O)[C@H]2O[C@@H]2OC[C@@H](O)[C@H](O)[C@H]2O)[C@@H](O)[C@@H]1O (stereo partly specified)
inactive: activity change, negative = cytotoxicity (C33A) -4.04% [at 11.6 µM] | activity change, negative = cytotoxicity (CAOV3) 4.01% [at 11.6 µM] | activity change, negative = cytotoxicity (CASKI) -4.68% [at 11.6 µM] | activity change, negative = cytotoxicity (Es-2) -1.11% [at 11.6 µM] | activity change, negative = cytotoxicity (HeLa) 15.9% [at 11.6 µM] | activity change, negative = cytotoxicity (Hek293T) -2.94% [at 11.6 µM] | activity change, negative = cytotoxicity (JEG-3) -2.88% [at 11.6 µM] | activity change, negative = cytotoxicity (OV90) -0.313% [at 11.6 µM] | activity change, negative = cytotoxicity (PA-1) -6.75% [at 11.6 µM] | activity change, negative = cytotoxicity (SKOV3) 13% [at 11.6 µM] | activity change, negative = cytotoxicity (Tov-21-G) 0.549% [at 11.6 µM] | activity change, negative = cytotoxicity (Tov112D) 6.55% [at 11.6 µM]

COc1cc(/C=C/C(=O)OC2[C@H](O)CC(O)(C(=O)O)C[C@H]2O)ccc1O (stereo partly specified)
inactive: Potency (C33A) | Potency (CAOV3) | Potency (CASKI) | Potency (Es-2) | Potency (HeLa) | Potency (Hek293T) | Potency (JEG-3) | Potency (OV90) | Potency (PA-1) | Potency (SKOV3) | Potency (Tov-21-G) | Potency (Tov112D)
